The whole screen tested about 320,000 compounds, of which about 2,100 (0.66%) were called active. About 53% were inconclusive and are not listed. Calls follow the shape of the dose curve; as a rule, active = well fitted inhibition curve with a large enough effect in the signal ratio, with a control signal flat (not every such curve was filed as active); inconclusive = small, poorly fitted or top-dose-only effect, or effect the other way, or a change in a side signal; inactive = flat fitted curve, though single readings scatter; the % refers to the signal ratio. What follows is part of a selection rich in actives, with near analogues and random picks from the rest.
Potency is read from the fitted curve at half-maximal effect.

A short description of the assay: qHTS Assay for Lipid Storage Modulators in Drosophila S3 Cells.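 As to cell number change: cells counted by Cell Tracker Red CMTPX staining in the red channel.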 As to lipid storage change, negative = inhibition: % is scaled to controls: 0 for no effect and ±100 for the full control effect. The settings on record: BODIPY lipid droplet fluorescence, 18-24 h, cells fed with added oleic acid; cell number change: measured here: cell count max response; series mostly up to 46.1 µM; lipid storage change, negative = inhibition: at the top concentration. Summed up: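 Drosophila S3 cells got compounds at several concentrations plus oleic acid (400 uM solution). Laser-scanning cytometry with 488 nm excitation read lipid droplets at 500-530 nm and cells at 575-640 nm. Percent activity was relative to 20 uM Triacsin C.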
In general terms: In qHTS, concentration-response curves come from the screen itself.
For `CC1CCCC(C)N1C(=O)Cn1cc(/C=C2/C(=O)Nc3ccccc32)c2ccccc21` (stereo not given), the Potency is 23.1 µM (active) and the cell number change was -83.5%.

Take `Cc1nc2cc(Nc3nnc(-c4ccccc4)c4ccccc34)ccc2n1C`: the Potency was 11.6 µM (active) and the cell number change is -29.7%. Take `O=C(N/N=C/c1ccncc1)c1ccc2c(c1)OCO2`: the “lipid storage change, negative = inhibition” value was 5.26% (inactive) and the cell number change was -3.13%. `COC(=O)c1sccc1NS(=O)(=O)c1ccccc1[N+](=O)[O-]`: the compound was classed as inactive and the cell number change was found to be -10.5%. Regarding `O=C(Nc1ccccc1N1CCN(C(=O)c2ccccc2)CC1)c1cccc(Cl)c1`, the “lipid storage change, negative = inhibition” value was 0.483% (inactive) and the cell number change was -6.81%. Regarding `CCOC(=O)C(N)CSC1CC(=O)N(c2ccc(OC)cc2)C1=O` (stereo not given), the Potency was 3.26 µM (active) and the cell number change is -13.3%. Take `CC(=O)NC(C)C(=O)OCc1ccc(Cl)cc1Cl` (stereo not given): the outcome was inactive. Take `O=C(Nc1nccs1)c1ccc(-c2ccc(F)cc2)o1`: the “lipid storage change, negative = inhibition” value is 2.16% (inactive) and the cell number change is 0.674%.

In the case of `CC(=O)Nc1ccc(S(=O)(=O)N2CCCC2)cc1`, the “lipid storage change, negative = inhibition” value is -4.71% (inactive) and the cell number change was 12.4%. Consider `COCCNC(=O)C(OC(=O)c1cc2oc(C)cc2n1C)C(C)C` (stereo not given), for which the “lipid storage change, negative = inhibition” value was -24.2% (inactive) and the cell number change was 9.13%.

Regarding `CCn1c(C)[n+](CC)c2ccc(C(=O)N(C)c3ccccc3)cc21`, the “lipid storage change, negative = inhibition” value is -2.21% (inactive) and the cell number change worked out at 19.5%.

For `CCOC(=O)C1=CN(c2cccc(F)c2)C=C(C(=O)OCC)C1c1cc(OC)c(O)c([N+](=O)[O-])c1`, the outcome was inactive. For the compound `Cc1cc(NS(=O)(=O)c2ccc(NC(=O)CCCC(=O)O)cc2)nc(C)n1`, the “lipid storage change, negative = inhibition” value is -13.2% (inactive) and the cell number change was found to be -5.64%.

`Oc1ccc2ccccc2c1C=Nc1ccc(N2CCOCC2)cc1`: the result was inactive. Regarding `Cc1cc(C=O)c(C)n1-c1cccc(C(=O)O)c1`, the compound was called inactive and the cell number change was determined as 7.64%.

Turning to `CCOC(=O)C1=C(N)OC2=C(C(=O)CC(C)(C)C2)C1c1cccnc1` (stereo not given), the “lipid storage change, negative = inhibition” value is 26.8% (inactive) and the cell number change is -4.63%. Turning to `CNC(=S)NNC(=O)c1ccc(=O)n(Cc2ccc(Cl)cc2Cl)c1`, the cell number change was found to be -1.09% and the lipid storage change, negative = inhibition was 14.6% [at 9.22 µM] (inactive). Turning to `O=C(Nc1ccccc1C(=O)NCCCN1CCOCC1)c1ccc(F)cc1F`, the “lipid storage change, negative = inhibition” value was 0.737% (inactive) and the cell number change was 3.6%. `O=C(CSc1ccc(Cl)cc1)Nn1cnnc1`: the Potency is 16.4 µM (active) and the cell number change worked out at 7.58%. On to `O=[N+]([O-])c1ccccc1S(=O)(=O)N1CCSCC1`, for which the “lipid storage change, negative = inhibition” value was 25.8% (inactive) and the cell number change was -12%. `COc1ccc2c(c1)C(=O)CC(c1ccc3c(c1)OCCO3)O2` (stereo not given): the “lipid storage change, negative = inhibition” value was 8.02% (inactive) and the cell number change was 2.81%. With `COc1cccc(NC(=S)N2CCN(C(c3ccccc3)c3ccccc3)CC2)c1`, the “lipid storage change, negative = inhibition” value is 17% (inactive).

Turning to `Cn1c(-c2sc3cc(C(F)(F)F)cnc3c2-c2cccs2)n[nH]c1=S`, the “lipid storage change, negative = inhibition” value was -9.3% (inactive) and the cell number change is -11.9%. In the same order, the values of `CC(C)(C)c1ccc(C(=O)NCc2ccccc2)cc1` are -22.5% (inactive) and -10.5%. In the case of `CC(Sc1nccn1C)C(=O)c1ccc(Br)cc1` (stereo not given), the Potency was 18.4 µM (active) and the cell number change is 8.97%. On to `CCCCc1ccc(CC(=O)Nc2cc(S(=O)(=O)N3CCOCC3)ccc2O)cc1`, for which the Potency is 20.6 µM (active) and the cell number change is -16.2%. On to `CCOC(=O)CN1NC2(CCC(C(C)(C)C)CC2)NC1=S` (stereo not given), for which the outcome was inactive and the cell number change is 0.162%. For the compound `CCCCN(C(=O)c1cccc(S(=O)(=O)N2CC(C)OC(C)C2)c1)c1c(N)n(CC(C)C)c(=O)[nH]c1=O` (stereo not given), the “lipid storage change, negative = inhibition” value is 17% (inactive). With `CCc1cc(C(=O)Nc2nc(-c3ccccn3)cs2)sc1C`, the Potency was 5.17 µM (active) and the cell number change is 3.52%. Take `CNC(=O)c1ccc(OC2CSC2)cc1`: the Potency is 16.4 µM (active) and the cell number change is -3.88%. As to `COc1ccc(Br)cc1C(=O)NC(=S)Nc1ccc2[nH]c(=O)[nH]c2c1`, the compound was classed as inactive and the cell number change was -29.5%. Take `CCCn1cc(S(=O)(=O)c2ccc(OC)cc2)c(=O)c2cc(OCC)ccc21`: the “lipid storage change, negative = inhibition” value is -20.7% (inactive).

For the compound `O=C(CCCN1C(=O)c2ccccc2C1=O)Nc1ccc(Br)cn1`, the “lipid storage change, negative = inhibition” value is -25.9% (inactive) and the cell number change is 16.2%. On to `Cc1ccc(CNC(=O)Cc2nc3nc(C)cc(C)n3n2)cc1`, for which the “lipid storage change, negative = inhibition” value is -1.12% (inactive) and the cell number change came out at 1.61%. Take `COc1cc(CC(=O)OCC(=O)Nc2ccc(S(=O)(=O)N3CCCC3)cc2)cc(OC)c1OC`: the “lipid storage change, negative = inhibition” value was 10.3% (inactive) and the cell number change amounted to -19.3%. `O=C(CSc1ccccn1)N1CCN(c2ncc(C(F)(F)F)cc2Cl)CC1`: the “lipid storage change, negative = inhibition” value is 4.42% (inactive) and the cell number change was 6.61%. With `C[C@H](NC(=O)c1nc[nH]c1C(=O)N[C@@H](C)C(=O)OC(C)(C)C)C(=O)OCc1ccccc1`, the “lipid storage change, negative = inhibition” value was -8.74% (inactive) and the cell number change is 0.898%. Consider `COc1cc(NC(=O)CNc2ccc(Cl)c(S(=O)(=O)N3CCOCC3)c2)cc(OC)c1`, for which the “lipid storage change, negative = inhibition” value is -3.31% (inactive) and the cell number change was determined as -14.4%. Consider `NC(=O)N/N=C/CCc1ccccc1`, for which the “lipid storage change, negative = inhibition” value was 1.59% (inactive) and the cell number change stood at 7.84%. Take `Cc1ccc(-n2c3c(c(=O)[nH]c2=O)C(C(F)(F)F)(C(F)(F)F)NC(=O)N3)cc1`: the “lipid storage change, negative = inhibition” value is -27.1% (inactive) and the cell number change turned out to be 7.3%. The corresponding values for `Cc1c(C#N)sc(C(N)=O)c1C` are -3.02% (inactive) and 10.5%.

For the compound `COc1cc2oc3ccccc3c(=O)c2cc1OC`, the “lipid storage change, negative = inhibition” value is -12.2% (inactive) and the cell number change is -9.58%. For the compound `CC1CCCCN1S(=O)(=O)c1ccc2c(c1)CCN2C(=O)C1CC1` (stereo not given), the Potency is 10.3 µM (active) and the cell number change stood at -5.7%.

Values taken from PubChem BioAssay AID2685 (National Center for Advancing Translational Sciences (NCATS), 2010).
